Reference: PubChem BioAssay (EPA / NIEHS)
Results filed as inconclusive are left out. Active and inactive are the calls of the source. How the source made its calls: active means hit-call score of the fitted dose curve at least 0.9, where 1 is the maximum; inconclusive means response in the unintended direction; inactive means score below 0.9.

experiment: ATG_XTT_Cytotoxicity: Cytotoxicity Assessment in the Attagene TRANS-FACTORIAL HepG2 Assay (AID 2283584)
In short: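 Cells: human HepG2, transiently transfected with MRTU reporter constructs. Exposure 24 h. Readout: XTT, cell number. Baseline/neg ctrl DMSO; loss-of-signal scored.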

Row | Structure (SMILES) | outcome
1 | OCc1ccco1 | inactive
2 | O=C1CCCN1 | inactive
3 | CCCCOCCOC(C)=O | inactive
4 | CCC(=O)c1ccccc1 | inactive
5 | COc1ccc(C=O)cc1 | inactive
6 | CCOC(=O)Nc1cccc(OC(=O)Nc2ccccc2)c1 | inactive
7 | CC(Br)C(=O)O (centres undefined) | inactive
8 | Cc1cc(=O)[nH]o1 | inactive
9 | Nc1ccc(-c2ccc(N)c(Cl)c2)cc1Cl | inactive
